Cruzain noTriton – inhibitors of Trypanosoma cruzi cruzain without detergent. P25779. purified cruzain, Z-FR-AMC fluorescence, no detergent. Potency, µM, most hits filed as inhibitors. hit rate 2.3% among 200,000; further: nearly all actives have a fitted effect of over 40% in size
Target sequence (P25779 123-467 limits assumed): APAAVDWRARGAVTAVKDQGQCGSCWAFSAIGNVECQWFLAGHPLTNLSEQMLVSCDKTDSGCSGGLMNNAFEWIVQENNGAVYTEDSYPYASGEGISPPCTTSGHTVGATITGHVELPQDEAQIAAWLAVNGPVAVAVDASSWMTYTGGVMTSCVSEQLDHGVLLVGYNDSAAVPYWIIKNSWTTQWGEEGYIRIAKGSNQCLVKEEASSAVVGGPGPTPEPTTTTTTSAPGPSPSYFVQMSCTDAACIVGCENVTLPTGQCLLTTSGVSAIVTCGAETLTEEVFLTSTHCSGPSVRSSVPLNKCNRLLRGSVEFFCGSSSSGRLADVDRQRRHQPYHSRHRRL
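Detergent-free condition (0.00005% Triton X-100) in acetate buffer pH 5.5 with DTT. 1.5 nM enzyme and compound were pre-mixed 15 min, then 2 uM Z-FR-AMC substrate added; reaction progress from fluorescence change between first and third reads (60 s).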
Cruzain inh Det – inhibitors of Trypanosoma cruzi cruzain with detergent; P25779; purified cruzain, Z-FR-AMC fluorescence, 0.01% Triton; Potency, µM, hits mostly inhibitors; hit rate 0.43% among 200,000; further: nearly all actives have a fitted effect of over 40% in size
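Cruzain (1.5 nM) preincubated 15 min at RT with compound in 100 mM sodium acetate pH 5.5, 5 mM DTT, 0.01% Triton X-100. Reaction started with 2 uM Z-FR-AMC; AMC fluorescence (ex 360/em 450 nm) change over 60 s gave rate.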
Of the large screens only hits and unclear results are named; the others gave an inactive call. Sampled rows, rich in hits. Any-hit rate of the full collection: about 2.6%. The call rests on the fitted dose curve; in most records, active means well fitted curve in the direction sought with a large enough effect; inconclusive means small, poorly fitted or top-dose-only effect, or another doubt; inactive means no such curve, though single readings can be large; an effect the other way counts as inactive or inconclusive.

COc1cccc(C(=O)NCC(=O)OCC(=O)Nc2cc(OC)c([N+](=O)[O-])cc2C)c1	Cruzain noTriton inconclusive, Cruzain inh Det 22µM
Cc1ccc(-n2c(C)cc(C3=NNC(=NC4CC4)SC3)c2C)cc1C	none
CCOC(=O)c1cc2c(=O)n3ccccc3nc2n(Cc2ccco2)c1=NC(=O)c1ccccc1Br	none
Cc1ccccc1OCc1nc(-c2ccc(NC(=O)c3ccco3)cc2)no1	none
COc1cc(/C=C2\SC(=S)N(CC(=O)Nc3ccccn3)C2=O)cc(OC)c1OC	none
CN(C)S(=O)(=O)c1cc(NC(=O)[C@H](Cc2ccccc2)N2C(=O)c3ccccc3C2=O)ccc1Cl	Cruzain noTriton 20µM
CCOc1ccc(N2Cc3ccccc3C2)cc1	Cruzain noTriton 15.8µM
Cn1c(=O)n(CC(=O)O)c(=O)c2c1nc1n2CCCN1c1ccc(Cl)cc1	none
COc1ccc2[nH]c3c(c2c1)CCNC3=O	none
Cc1cc(C)n(CCOC(=O)c2sc3ccccc3c2Cl)n1	none
CC(=O)Nn1cnc2c(c1=O)C1(CCCC1)Cc1ccccc1-2	none
O=c1c2ccccc2nc(SCc2ccc([N+](=O)[O-])cc2)n1-c1ccccc1	Cruzain noTriton inconclusive
O=C(COC(=O)CN1C(=O)c2ccccc2C1=O)Nc1ncc(Cl)cc1Cl	none
COc1ccc(Nc2nnc(SCc3cc([N+](=O)[O-])cc4c3OCOC4)s2)cc1	Cruzain noTriton 20µM
CCOC(=O)c1cc(-c2ccccc2)sc1NC(=O)CN1C(=O)NC(CC)(c2ccccc2)C1=O (stereo not given)	Cruzain noTriton 10µM
COc1ccc(/C=C2\SC(=S)N(CC(=O)Nc3nnc(C)s3)C2=O)cc1	Cruzain noTriton 16µM
CC(C)Cc1nn2c(=O)cc(COC(=O)c3ccc(NC(=O)c4cccs4)cc3)nc2s1	none
CN(C)c1ccc(-c2nnn(CC(=O)N3c4ccccc4CCc4ccccc43)n2)cc1	Cruzain noTriton 31.6µM
Cc1ccc(-n2c(=O)[nH]c3cc(C(=O)NCCc4ccccc4)ccc3c2=O)cc1	Cruzain noTriton 15.8µM
CC1CCCCN1C(=O)c1cc2nc(-c3ccccc3)cc(-c3ccccc3)n2n1 (stereo not given)	none
O=[N+]([O-])c1cc2c(c(CSc3nnc4ccccn34)c1)OCOC2	none
COc1ccc(-c2nn(-c3ccccc3)cc2C(=O)n2nnc3ccccc32)cc1	Cruzain noTriton 15.8µM
CC(C)(C)n1nnnc1C(c1ccc(C(F)(F)F)cc1)N(Cc1ccc(F)cc1)Cc1ccco1 (stereo not given)	none
Cc1cc(C)c(C)c(OCCOCCN2CCN(C)CC2)c1	none
c1ccc(Nc2ccccc2)cc1	none
C(=N\Nc1nc(-c2ccccc2)cs1)/c1cccs1	Cruzain noTriton 25µM
CCOC(=O)c1c(C)[nH]c(C)c1C(=O)COC(=O)/C=C/c1cccc(Cl)c1	none
Cc1ccc(CCNC(=O)CCSCc2ccc(Cl)cc2)cc1	none
Cc1ccc(CCNC(=O)c2ccc3c(=O)n(-c4ccc(C)cc4)c(=O)[nH]c3c2)cc1	none
O=c1c2ccccc2nc(SCc2cc([N+](=O)[O-])cc3c2OCOC3)n1-c1ccccc1	Cruzain noTriton 12.6µM
Cc1cc(N)c2ccccc2[n+]1CCCCCCCCCCCCCC[n+]1c(C)cc(N)c2ccccc21	Cruzain noTriton 20µM, Cruzain inh Det 12.6µM
O=C(NCCCn1ccnc1)c1nn2c(C(F)(F)F)cc(-c3ccc(Br)cc3)nc2c1Cl	none
Cc1ccc(-n2c(C)cc(/C=c3/sc4nc5ccccc5n4c3=O)c2C)cc1	Cruzain noTriton 10µM
COc1ccc(C(C)=O)cc1CSc1nnc(Nc2ccccc2C)s1	Cruzain noTriton inconclusive
COc1ccc(-c2csc3nc(-c4cccnc4)nc(N4CCC(C(N)=O)CC4)c23)cc1OC	Cruzain noTriton inconclusive, Cruzain inh Det 25.1µM
CS(=O)(=O)N1CCN(c2ccc([N+](=O)[O-])c(NCc3ccc(Cl)cc3)c2)CC1	none
COc1ccc(NC(=O)Cn2c(=O)n(Cc3ccc(C(=O)NCc4ccccc4Cl)cc3)c(=O)c3ccccc32)cc1OC	none
CN(C)c1ccc(-c2nnn(CC(=O)Nc3ccccc3N3CCOCC3)n2)cc1	none
O=C(CSc1nnnn1-c1ccccc1)Nc1ncc(Cc2ccccc2Cl)s1	none
O=C(Cc1ccccc1)NCC(=O)OCC(=O)c1ccc(Cl)c([N+](=O)[O-])c1	Cruzain noTriton 16µM, Cruzain inh Det inconclusive
N#C/C(=C\Nc1ccccc1SC(F)(F)F)c1nc(-c2ccc(F)cc2)cs1	none
COc1ccc(/C=C/C(=O)Oc2cccc(/C=N/NC(=O)c3cccc(F)c3)c2)cc1	Cruzain noTriton inconclusive
CC(C)NC(=S)N/N=C/c1sc(N2CCCCC2)nc1-c1cccs1	Cruzain noTriton 31.6µM
CCCCOCCCNC(=O)N[C@@H](CCSC)C(=O)OC	none
O=C(OCc1nc2scc(-c3ccccc3)c2c(=O)[nH]1)c1cc(Cl)ccc1[N+](=O)[O-]	Cruzain noTriton 31.6µM
CC(=O)Nc1ccc(NC(=O)Cn2c(-c3ccc(F)cc3)cnc2SCC(=O)Nc2c(C)cccc2C)cc1	Cruzain noTriton 20µM
CC(=O)c1ccc(Sc2nnnn2-c2ccccc2)c([N+](=O)[O-])c1	none
COC(=O)c1sc2nc(SCc3cccc(Cl)c3)n(N)c(=O)c2c1C	Cruzain noTriton inconclusive
COC(=O)NNC(=O)c1ccc(C)cc1	none
CC1(CCc2ccc(O)cc2)NC(=O)NC1=O (stereo not given)	none
COc1ccc(C2CC(c3cccs3)=NN2c2ccc(C=O)cc2)cc1 (stereo not given)	Cruzain noTriton inconclusive
Cc1ccc2ccc3cc(C(=O)Nc4ccc(C)c(F)c4)nc3c2[nH]1	Cruzain noTriton inconclusive, Cruzain inh Det 8.91µM
COc1ccc(OC)c(NC(=O)COC(=O)CNC(=O)c2ccc(OC)c(OC)c2)c1	none
O=C(c1ccc(F)cc1)n1ccc(-c2cnc(-c3ccccc3)s2)n1	Cruzain noTriton 6.31µM
Nc1c(-c2cccs2)cnn1-c1nc(-c2ccc(F)cc2)cs1	none
COc1ccc(/C=N/NC(=O)c2ccc(CN3c4cccc5cccc(c45)S3(=O)=O)cc2)cc1	Cruzain noTriton 15.8µM
CCN(NC(=O)C(O)(c1ccc(F)cc1)c1ccc(F)cc1)C(=O)c1ccccc1	none
Cc1ccc(CSCCNC(=O)/C=C/c2ccc(Cl)cc2)cc1	Cruzain noTriton 12.6µM
CC(C)C[C@@H]1NC(=O)[C@H](C(C)C)NC(=O)c2cc([N+](=O)[O-])cc(I)c2NCC[C@@H](C(N)=O)NC1=O	Cruzain inh Det 14µM
CN1CCN(c2ccc(NC(=O)CSc3ccccc3)cc2F)CC1	none
COc1ccccc1CNc1ccc(-c2nc(C(C)C)no2)cc1[N+](=O)[O-]	Cruzain noTriton inconclusive
Fc1ccc(Cn2ccc(-c3cnc(-c4ccccc4)s3)n2)cc1	none
COC(=O)C(C#N)C(c1cccnc1)c1c(C)[nH][nH]c1=O (stereo not given)	none
COc1cc(OC)c(NC(=O)Cn2c(=O)oc3cc(S(=O)(=O)N4CCCC4)ccc32)cc1Cl	none
CCCN(CC1CC1)C(=O)CSc1nnc(-c2cc(-c3cccs3)nc3ccccc23)o1	Cruzain noTriton 16µM
Cc1cc(NC2C3CC4CC(C3)CC2C4)n2nnnc2n1 (stereo not given)	Cruzain noTriton inconclusive
CSc1nc2ccccc2cc1/C=C(\C#N)c1ccccc1	none
Cc1ccc(-c2csc(/C(C#N)=C/Nc3ccccc3SC(F)(F)F)n2)cc1	Cruzain noTriton 10µM

Screens: PubChem, National Center for Advancing Translational Sciences (NCATS)
